For some assays here: Entries with a potency or affinity are not part of this list.
Legend:
Parameters in all cases: scale not given: direction of the effect not stated beside the values
[1] = biological target: Protein translocase subunit SecA (Escherichia coli (strain K12)) (UniProt P10408); assay: Assay to Identify E. coli SecA ATPase Inhibitors; type: functional; details: 30 µM
[2] = biological target: T1, Ubiquitin-activating enzyme e1, putative (Leishmania donovani (strain BPK282A1)) (UniProt E9BSI1); assay: Leishmania donovani Ubiquitin Activating Enzyme (LdE1); type: functional; details: 30 µM
T1 sequence (whole entry): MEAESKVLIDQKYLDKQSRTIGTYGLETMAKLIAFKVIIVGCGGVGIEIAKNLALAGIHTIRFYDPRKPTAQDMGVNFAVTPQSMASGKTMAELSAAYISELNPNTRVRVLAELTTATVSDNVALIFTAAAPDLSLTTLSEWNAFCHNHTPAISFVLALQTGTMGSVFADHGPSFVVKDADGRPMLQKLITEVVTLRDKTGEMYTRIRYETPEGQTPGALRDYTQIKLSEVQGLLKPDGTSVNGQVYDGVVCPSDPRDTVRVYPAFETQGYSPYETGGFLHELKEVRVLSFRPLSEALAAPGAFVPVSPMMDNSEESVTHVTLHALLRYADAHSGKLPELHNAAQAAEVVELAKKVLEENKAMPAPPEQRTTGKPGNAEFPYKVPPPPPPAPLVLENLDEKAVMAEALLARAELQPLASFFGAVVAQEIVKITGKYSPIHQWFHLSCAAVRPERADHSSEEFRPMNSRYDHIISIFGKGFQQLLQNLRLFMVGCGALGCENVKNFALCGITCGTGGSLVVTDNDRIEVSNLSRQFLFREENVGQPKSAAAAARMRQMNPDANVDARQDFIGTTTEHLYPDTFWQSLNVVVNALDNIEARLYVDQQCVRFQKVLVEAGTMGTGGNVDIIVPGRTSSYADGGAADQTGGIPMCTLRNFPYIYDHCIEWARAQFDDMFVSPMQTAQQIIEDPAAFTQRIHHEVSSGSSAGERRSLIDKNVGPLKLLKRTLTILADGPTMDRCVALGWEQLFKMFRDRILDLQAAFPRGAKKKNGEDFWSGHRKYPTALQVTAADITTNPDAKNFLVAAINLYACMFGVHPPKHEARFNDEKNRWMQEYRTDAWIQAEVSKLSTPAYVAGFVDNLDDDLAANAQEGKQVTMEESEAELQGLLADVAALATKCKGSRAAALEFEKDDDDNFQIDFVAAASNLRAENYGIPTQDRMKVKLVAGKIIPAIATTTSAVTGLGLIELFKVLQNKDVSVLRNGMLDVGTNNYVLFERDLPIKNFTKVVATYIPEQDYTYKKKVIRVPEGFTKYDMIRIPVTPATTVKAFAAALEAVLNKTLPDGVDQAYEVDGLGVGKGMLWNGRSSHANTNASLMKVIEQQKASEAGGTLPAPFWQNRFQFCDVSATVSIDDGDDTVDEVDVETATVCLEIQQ

[3] = biological target: AMP-activated protein kinase, AMPK (Homo sapiens) (UniProt P54646+O43741+P54619+Q9UGJ0+Q9Y478+Q13131+Q9UGI9); assay: AMP-dependent Kinase enzyme assay. An in vitro enzyme assay that detects ADP turnover that is directly proportional to AMPK activity. This uses naive AMPK that is activated during the assay with MK-8722; type: functional; details: 30 µM
[4] = biological target: Sialic acid-binding Ig-like lectin 9 (Homo sapiens) (UniProt Q9Y336); assay: Hs-Siglec9 ALPHAscreen SOP 20170721; details: 10 µM
Sequence of Sialic acid-binding Ig-like lectin 9 (Homo sapiens) (Q9Y336 whole entry): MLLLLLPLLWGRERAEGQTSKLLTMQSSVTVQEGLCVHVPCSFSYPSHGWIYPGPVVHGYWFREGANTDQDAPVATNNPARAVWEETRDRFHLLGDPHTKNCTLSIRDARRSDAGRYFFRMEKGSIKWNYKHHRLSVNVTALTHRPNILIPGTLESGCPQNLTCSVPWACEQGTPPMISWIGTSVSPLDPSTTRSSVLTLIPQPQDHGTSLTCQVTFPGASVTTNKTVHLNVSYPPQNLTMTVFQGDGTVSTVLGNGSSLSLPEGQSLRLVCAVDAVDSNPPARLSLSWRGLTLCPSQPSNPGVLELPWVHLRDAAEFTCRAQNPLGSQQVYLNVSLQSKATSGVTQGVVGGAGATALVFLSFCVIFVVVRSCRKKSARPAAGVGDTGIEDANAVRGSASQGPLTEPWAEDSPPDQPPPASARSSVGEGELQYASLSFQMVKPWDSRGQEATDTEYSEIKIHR

[5] = test system: Trypanosoma cruzi; assay: Trypanosoma cruzi phosphomannomutase and mannose-1-phosphate guanylyltransferase assay; type: functional; details: 10 µM
[6] = biological target: T2, Arginase-2, mitochondrial (Homo sapiens) (UniProt P78540); assay: in vitro enzyme assay to detect the production of urea directly proportional to the activity of Arginase II; type: functional; details: 33.3 µM; note: in the data most compounds retested in dose-response had high values
T2 sequence (whole entry): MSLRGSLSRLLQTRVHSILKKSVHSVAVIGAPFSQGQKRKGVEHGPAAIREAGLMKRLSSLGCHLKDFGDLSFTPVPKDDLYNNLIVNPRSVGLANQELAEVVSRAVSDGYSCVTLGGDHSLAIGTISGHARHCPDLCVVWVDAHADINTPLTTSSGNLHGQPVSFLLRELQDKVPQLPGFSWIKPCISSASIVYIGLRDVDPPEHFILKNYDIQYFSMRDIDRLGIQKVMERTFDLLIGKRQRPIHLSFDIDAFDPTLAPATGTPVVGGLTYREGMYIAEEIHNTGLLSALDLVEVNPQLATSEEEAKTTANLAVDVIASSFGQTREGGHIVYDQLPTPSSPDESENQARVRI

[7] = biological target: T3, Proteasome subunit beta (Trypanosoma cruzi) (UniProt O96673); assay: Trypanosoma cruzi proteasome chymotrypsin-like activity (TcProtChymo) assay.; note: in the data most compounds retested in dose-response had high values; type: functional; details: 9.37 µM
T3 sequence (whole entry): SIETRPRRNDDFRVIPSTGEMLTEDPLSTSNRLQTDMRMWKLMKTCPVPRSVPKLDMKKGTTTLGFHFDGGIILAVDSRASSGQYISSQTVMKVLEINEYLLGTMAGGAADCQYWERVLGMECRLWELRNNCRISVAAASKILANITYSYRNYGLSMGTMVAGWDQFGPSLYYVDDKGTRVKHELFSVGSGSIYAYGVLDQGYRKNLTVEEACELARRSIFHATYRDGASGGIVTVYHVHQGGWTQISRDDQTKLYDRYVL

[8] = species: Homo sapiens; assay: To identify inhibition of the IFN signalling (Jak-Stat) pathway via expression of an eGFP reporter gene under the control of an IFN-stimulated response element (ISRE) containing MxA promoter.; type: functional; details: 30 µM
[9] = biological target: T4, Tyrosyl-tRNA synthetase, putative (Trypanosoma cruzi (strain CL Brener)) (UniProt Q4DSP6); assay: Trypanosoma cruzi tyrosyl tRNA synthetase (TcYRS) _High Tyrosine SOP; type: functional; details: 30 µM; note: in the data most compounds retested in dose-response had high values
T4 sequence (whole entry): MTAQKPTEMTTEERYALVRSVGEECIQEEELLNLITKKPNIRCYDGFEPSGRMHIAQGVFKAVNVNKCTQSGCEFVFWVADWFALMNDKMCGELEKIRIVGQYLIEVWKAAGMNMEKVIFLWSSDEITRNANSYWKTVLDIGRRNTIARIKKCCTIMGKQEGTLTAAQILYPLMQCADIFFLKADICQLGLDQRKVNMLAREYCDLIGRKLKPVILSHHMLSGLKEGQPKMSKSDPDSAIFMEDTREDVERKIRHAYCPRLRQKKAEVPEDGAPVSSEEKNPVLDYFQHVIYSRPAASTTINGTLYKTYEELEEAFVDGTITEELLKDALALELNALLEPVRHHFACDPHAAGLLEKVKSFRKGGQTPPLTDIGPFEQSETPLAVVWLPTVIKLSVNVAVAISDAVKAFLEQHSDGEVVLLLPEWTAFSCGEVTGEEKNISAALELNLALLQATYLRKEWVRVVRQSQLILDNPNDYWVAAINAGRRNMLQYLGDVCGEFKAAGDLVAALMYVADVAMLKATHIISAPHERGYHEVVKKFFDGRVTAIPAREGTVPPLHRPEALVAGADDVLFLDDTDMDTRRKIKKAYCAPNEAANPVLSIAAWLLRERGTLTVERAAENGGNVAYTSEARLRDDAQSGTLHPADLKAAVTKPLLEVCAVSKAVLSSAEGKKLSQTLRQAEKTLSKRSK

[10] = biological target: T4, Tyrosyl-tRNA synthetase, putative (Trypanosoma cruzi (strain CL Brener)); assay: Trypanosoma cruzi tyrosyl tRNA synthetase (TcYRS) SOP; type: functional; details: 30 µM
[11] = biological target: Chromo domain-containing protein 1 (Saccharomyces cerevisiae (strain ATCC 204508 / S288c) (Baker's yeast)) (UniProt P32657); assay: ScCHD-1 Enzyme Inhibition Assay; type: functional; details: 30 µM; note: in the data most compounds retested in dose-response had high values
Sequence of Chromo domain-containing protein 1 (Saccharomyces cerevisiae (strain ATCC 204508 / S288c) (Baker's yeast)) (P32657 whole entry, the tested form may be a part): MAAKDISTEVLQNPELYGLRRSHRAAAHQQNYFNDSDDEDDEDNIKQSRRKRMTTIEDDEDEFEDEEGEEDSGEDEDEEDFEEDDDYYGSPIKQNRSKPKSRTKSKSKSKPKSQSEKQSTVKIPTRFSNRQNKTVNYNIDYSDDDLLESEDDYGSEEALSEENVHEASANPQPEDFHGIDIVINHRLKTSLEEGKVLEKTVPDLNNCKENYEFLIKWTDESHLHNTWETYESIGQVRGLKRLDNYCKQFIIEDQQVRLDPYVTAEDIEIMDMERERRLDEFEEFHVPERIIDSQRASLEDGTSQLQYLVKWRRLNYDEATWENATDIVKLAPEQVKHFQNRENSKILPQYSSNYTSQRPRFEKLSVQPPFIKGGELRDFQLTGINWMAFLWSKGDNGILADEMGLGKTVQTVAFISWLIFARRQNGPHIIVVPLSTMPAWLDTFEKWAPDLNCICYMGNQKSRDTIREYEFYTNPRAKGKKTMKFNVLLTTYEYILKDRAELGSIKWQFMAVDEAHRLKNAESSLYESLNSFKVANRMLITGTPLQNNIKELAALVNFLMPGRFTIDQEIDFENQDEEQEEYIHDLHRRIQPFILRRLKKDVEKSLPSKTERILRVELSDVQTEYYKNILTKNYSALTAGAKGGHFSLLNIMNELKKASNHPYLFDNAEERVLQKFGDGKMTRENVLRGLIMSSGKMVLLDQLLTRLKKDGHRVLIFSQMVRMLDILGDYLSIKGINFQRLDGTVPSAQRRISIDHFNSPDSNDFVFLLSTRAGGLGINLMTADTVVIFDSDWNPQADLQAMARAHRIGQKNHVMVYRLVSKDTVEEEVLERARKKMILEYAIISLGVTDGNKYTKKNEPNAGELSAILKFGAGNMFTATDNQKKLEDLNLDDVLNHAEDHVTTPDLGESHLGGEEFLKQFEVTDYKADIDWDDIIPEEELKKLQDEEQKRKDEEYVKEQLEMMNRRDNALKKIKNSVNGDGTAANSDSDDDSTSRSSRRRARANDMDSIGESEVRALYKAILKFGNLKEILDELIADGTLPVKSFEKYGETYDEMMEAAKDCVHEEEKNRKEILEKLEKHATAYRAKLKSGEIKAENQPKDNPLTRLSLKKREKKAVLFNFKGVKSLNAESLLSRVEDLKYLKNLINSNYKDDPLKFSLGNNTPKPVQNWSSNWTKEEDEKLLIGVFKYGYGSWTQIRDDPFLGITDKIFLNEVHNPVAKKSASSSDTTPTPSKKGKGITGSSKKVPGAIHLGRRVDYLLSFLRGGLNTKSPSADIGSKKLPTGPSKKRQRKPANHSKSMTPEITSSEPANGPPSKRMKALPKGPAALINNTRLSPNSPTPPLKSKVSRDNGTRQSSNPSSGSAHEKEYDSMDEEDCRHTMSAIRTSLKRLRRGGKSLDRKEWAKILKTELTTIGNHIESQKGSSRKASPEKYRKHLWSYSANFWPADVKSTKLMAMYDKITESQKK

Sequence of Protein translocase subunit SecA (Escherichia coli (strain K12)) (P10408 whole entry): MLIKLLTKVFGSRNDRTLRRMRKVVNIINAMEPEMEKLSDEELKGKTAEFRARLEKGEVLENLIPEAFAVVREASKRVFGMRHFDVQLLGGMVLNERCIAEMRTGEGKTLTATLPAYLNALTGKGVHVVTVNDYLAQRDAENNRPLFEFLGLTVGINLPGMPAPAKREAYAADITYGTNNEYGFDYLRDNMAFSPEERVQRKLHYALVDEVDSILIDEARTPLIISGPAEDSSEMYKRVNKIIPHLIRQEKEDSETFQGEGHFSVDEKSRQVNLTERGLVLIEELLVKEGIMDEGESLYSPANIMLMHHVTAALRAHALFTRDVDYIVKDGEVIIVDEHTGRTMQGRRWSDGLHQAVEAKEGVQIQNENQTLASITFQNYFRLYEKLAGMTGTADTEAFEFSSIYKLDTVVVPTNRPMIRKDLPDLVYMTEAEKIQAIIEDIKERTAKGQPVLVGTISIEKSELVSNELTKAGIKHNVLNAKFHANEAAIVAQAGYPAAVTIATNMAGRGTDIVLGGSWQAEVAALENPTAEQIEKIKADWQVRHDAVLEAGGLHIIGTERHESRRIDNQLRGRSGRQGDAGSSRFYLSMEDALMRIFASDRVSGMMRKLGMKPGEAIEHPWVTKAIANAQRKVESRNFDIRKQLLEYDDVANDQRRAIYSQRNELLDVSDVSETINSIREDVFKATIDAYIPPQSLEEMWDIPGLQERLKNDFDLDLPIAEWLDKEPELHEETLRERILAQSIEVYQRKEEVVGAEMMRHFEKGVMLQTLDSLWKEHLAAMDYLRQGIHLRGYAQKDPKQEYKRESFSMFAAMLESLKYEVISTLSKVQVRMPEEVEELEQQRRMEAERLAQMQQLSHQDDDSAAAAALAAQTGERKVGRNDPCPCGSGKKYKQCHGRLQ

| SMILES | Percent Effect [1] | Percent Effect [2] | Percent Effect [3] | Percent Effect [4] | Percent Effect [5] | Percent Effect [6] | Percent Effect [7] | Percent Effect [8] | Percent Effect [9] | Percent Effect [10] | Percent Effect [11] |
| --- | --- | --- | --- | --- | --- | --- | --- | --- | --- | --- | --- |
| N#Cc1ccc(C(=O)N2CC[C@H]3[C@@H]2CCC(=O)N3c2ccccc2)cc1 | 1.09% | 0% | 6.69% | -7.59% | -7.68% | 4.89% | 6.08% | 0.115% | 4.25% | 11.5% | -4.7% |
| COCc1ccccc1CNc1cc(N2CCCC2CO)ncn1 (stereo not given) | -4.86% | 18.2% | -4.12% | 3.3% | -2.43% | 1.07% | 11.7% | 7.92% | 5.83% | 19.5% | -6.07% |
| CC(=O)Nc1nc(C(=O)Nc2ccc(N3CCCCC3)nc2)cs1 | -1.91% | -3.8% | 22.9% | 0.734% | -3.18% | -1.5% | 10.6% | 11.2% | 9.38% | 10.1% | -11.6% |
| CN(C)c1ccc(C(=O)N2CCN(C(=O)N3CCCCC3)CC2)nn1 | -6.05% | 7.79% | 4.21% | 10.5% | 5.8% | -3.92% | 4.56% | 3.45% | 0% | 7.32% | -13.4% |
| COc1ccc(-c2cc(C3CCCCCN3S(=O)(=O)N(C)C)on2)cc1 (stereo not given) | -2.23% | -14.9% | 6.56% | -4.82% | 4.54% | -1.16% | 14.3% | 12.8% | -50.5% | -66.2% | -12.7% |
| Cc1nccn1CCC1CCCCN1C(=O)c1ccc2[nH]nnc2c1 (stereo not given) | -2.88% | 10.7% | -0.957% | 10% | 2.63% | 16.7% | 9.59% | 7.47% | 3.83% | 6.17% | -6.44% |
| c1ccc2cc(OCCN3CCOC(Cn4cncn4)C3)ccc2c1 (stereo not given) | -4.49% | 6.33% | -0.381% | 14% | 2.77% | -1.5% | 10.3% | 5.72% | 4.17% | 10.1% | -6.36% |
| Cc1noc2ncc(C(=O)NCC3CCN(C(C)C)C3)cc12 (stereo not given) | -2.65% | 2.63% | 2.21% | 2.67% | -6.58% | 4.21% | 4.34% | 4.5% | -0.49% | 4.88% | 3.24% |
| CCc1nc(C2CCCN2Cc2nnc(Cc3ccccc3)o2)no1 (stereo not given) | -3% | 0% | 2.23% | 3.12% | 8.52% | 1.9% | 5.25% | -2.79% | 1.91% | 2.35% | 4.27% |
| CC(NC(=O)NCc1ccc(Cl)cc1)c1ccccn1 (stereo not given) | -1.55% | 1.27% | 3.12% | 3.62% | 5.23% | -6.24% | 12% | 12.2% | 2.08% | 0% | -24.6% |

— ChEMBL document CHEMBL3988442, “University of Dundee, Small-Polar-MMV Screening Library” (2021)
